Data taken from ChEMBL document CHEMBL2218924, “A broad activity screen in support of a chemogenomic map for kinase signalling research and drug discovery” (Biochem J, 2013).

What was measured:
[1] = biological target: T1, Protein kinase C epsilon type (Homo sapiens) (UniProt Q02156); settings: at 1 µM
T1 sequence (whole entry): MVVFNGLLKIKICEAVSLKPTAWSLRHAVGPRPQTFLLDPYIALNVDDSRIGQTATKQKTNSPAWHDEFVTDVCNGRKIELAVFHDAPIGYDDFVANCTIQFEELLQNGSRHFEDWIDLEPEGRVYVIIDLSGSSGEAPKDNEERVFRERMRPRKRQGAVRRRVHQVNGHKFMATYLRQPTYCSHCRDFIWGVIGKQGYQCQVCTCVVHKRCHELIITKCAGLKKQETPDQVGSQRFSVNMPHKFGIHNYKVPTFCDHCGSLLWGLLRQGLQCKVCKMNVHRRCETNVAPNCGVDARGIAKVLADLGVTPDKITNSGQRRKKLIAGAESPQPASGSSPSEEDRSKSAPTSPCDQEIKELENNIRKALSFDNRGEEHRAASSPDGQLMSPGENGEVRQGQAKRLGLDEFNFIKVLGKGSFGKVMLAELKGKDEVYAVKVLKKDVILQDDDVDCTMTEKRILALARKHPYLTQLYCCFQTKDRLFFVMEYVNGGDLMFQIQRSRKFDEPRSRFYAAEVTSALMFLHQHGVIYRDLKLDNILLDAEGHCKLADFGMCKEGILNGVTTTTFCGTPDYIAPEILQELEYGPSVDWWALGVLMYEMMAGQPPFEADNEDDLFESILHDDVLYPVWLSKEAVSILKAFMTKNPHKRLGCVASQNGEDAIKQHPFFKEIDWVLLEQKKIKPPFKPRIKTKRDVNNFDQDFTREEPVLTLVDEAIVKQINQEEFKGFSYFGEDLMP

[2] = biological target: T1, Protein kinase C epsilon type (Homo sapiens); settings: at 10 µM

Structure (SMILES) | residual activity [1] [%] | residual activity [2] [%]
COc1cc2ncnc(Nc3ccc(NC(=O)c4ccccc4)cc3)c2cc1OC | 93 | –
COc1ccc(C(=O)Nc2sc3c(c2C(N)=O)CCCC3)cc1OC | 89 | 96
Oc1ccc(Nc2nc(-c3ccc(Cl)cc3)cs2)cc1 | 115 | 112
O=C(O)c1ccc2c3c1cccc3c(=O)n1c3ccccc3nc21 | 112 | 109
Cc1cccc(-c2[nH]c(C(C)(C)C)nc2-c2ccc3c(c2)OCO3)n1 | 80 | 91
Nc1ccc2ncnc(NCCc3ccc(Oc4ccccc4)cc3)c2c1 | 119 | 126
O=c1c2ccccc2[nH]c(=S)n1CCN1CCC(=C(c2ccc(F)cc2)c2ccc(F)cc2)CC1 | 91 | 93
CN(C)c1ccc(/C=C2\C(=O)Nc3ccccc32)cc1 | 120 | 121
Cn1cnc2cc3c(Nc4cccc(Br)c4)ncnc3cc21 | 86 | 95
CC(C)n1cnc2/c(=N/c3cccc(Cl)c3)nc(NCCO)[nH]c21 | 75 | 92
CO[C@@H]1[C@H](N(C)C(=O)c2ccccc2)C[C@H]2O[C@]1(C)n1c3ccccc3c3c4c(c5c6ccccc6n2c5c31)C(=O)NC4 | 42 | 14
COc1cc2ncnc(Nc3ccc(Oc4ccccc4)cc3)c2cc1OC | 85 | 89
O=C1NC(=O)/C(=C/c2ccc3c(c2)OC(F)(F)O3)S1 | 106 | 99
NC(=O)c1ccc2[nH]c(-c3ccc(Oc4ccc(Cl)cc4)cc3)nc2c1 | 95 | 85
Oc1ccc(-c2nc(-c3ccc(F)cc3)c(-c3ccncc3)[nH]2)cc1 | 122 | 99
